Experimental data: the supplement of paper PMC11732987, “Enantioselective OTUD7B fragment discovery through chemoproteomics screening and high-throughput optimisation” (Communications Chemistry, 2025)
A number with no mark means an inactive call.

Each molecule was assayed against T1, UCHL3 (UniProt P15374) (assay: log2 ratio of Biotin-Ahx-Ub-VS probe labelling (fragment/DMSO); higher = less target engagement (more negative = stronger competition), active = hit call of the paper (q ≤ 0.05, log2 ratio ≤ -1)). Conditions: compound concentration: 200 uM; treatment time: 3 h.
T1 sequence (whole entry): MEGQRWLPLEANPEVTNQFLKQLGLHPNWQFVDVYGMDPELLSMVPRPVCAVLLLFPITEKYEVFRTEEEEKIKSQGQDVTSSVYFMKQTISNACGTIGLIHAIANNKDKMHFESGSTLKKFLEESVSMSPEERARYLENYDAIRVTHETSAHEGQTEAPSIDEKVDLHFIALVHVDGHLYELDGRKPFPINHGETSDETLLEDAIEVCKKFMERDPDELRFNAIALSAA
Outline: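 HEK293T lysate (495 µg per sample, in Tris/CHAPS/IGEPAL buffer with protease inhibitors) was treated in triplicate with fragment at 200 µM or with DMSO for 3 h. It was then treated with Biotin-Ahx-Ub-VS (0.5 µM final) for 1 h. Labelled DUBs were NeutrAvidin-enriched, digested with LysC and trypsin, and run by diaPASEF LC-MS/MS. Spectronaut label-free quantities were global-median-normalised. Values are average log2 ratios fragment/DMSO by unpaired t-test, using proteins with ≥2 unique peptides.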

| SMILES | log2 ratio of Biotin-Ahx-Ub-VS probe labelling |
| --- | --- |
| Cl.O=C(CCl)N1CCC(n2nc3ccccc3n2)CC1 | -0.23 |
| Cc1cccc(C)c1NC(=O)CCl | 0.0922 |
| CCN(C(=O)CCl)C1CCS(=O)(=O)C1 (stereo unspecified) | 0.365 |
| Cl.O=C(CCl)N[C@H]1C[C@@H](n2cccn2)C1 | 0.478 |
| Cc1ccc2nnc(CNC(=O)CCl)n2c1 | 0.34 |
| O=C(CCl)Nc1ccc(N2CCCC2=O)cc1 | 0.206 |
| Cl.O=C(CCl)NCc1ccnc(Oc2ccccc2F)c1 | 0.27 |
| O=C(CCl)N1CCC(S(=O)(=O)c2ccc(F)cc2)CC1 | 0.498 |
| Cl.O=C(CCl)N1CCn2ncc(O)c2C1 | -0.188 |
| Cc1cccc(NC(=O)CCl)c1C | -1.39 (active) |
| CCN(C(=O)CCl)C1CCCCC1 | 0.576 |
| O=C(CCl)NC1(c2ccc3c(c2)OCCO3)CCCC1 | -0.106 |
| O=C(CCl)N1CCN(C(=O)Nc2ccccc2)CC1 | -0.441 |
| O=C(CCl)NC(Cn1ccccc1=O)c1ccccc1 (stereo unspecified) | 0.233 |
| CC1CCc2onc(CNC(=O)CCl)c2C1 (stereo unspecified) | 0.123 |
| O=C(CCl)N1CCCCCC1c1ncon1 (stereo unspecified) | 0.279 |
| Cc1cccc(N(CCC#N)C(=O)CCl)c1C | 0.389 |
| O=C(CCl)Nc1ccccc1C(F)(F)F | 0.2 |
| Cc1ccccc1OCC(=O)N1CCN(C(=O)CCl)CC1 | 0.461 |
| CN(C)C(=O)c1ccc(CNC(=O)CCl)cc1 | 0.248 |
| Cl.Cn1cnc2cc(CNC(=O)CCl)ccc21 | 0.249 |
